Our source for the growth values is PubChem BioAssay (NCI).

About 83,000 compounds went through this panel and 20% of them were active in at least one assay; those are over-represented in the sample as a whole.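 Plates (96-well) were seeded with cells, treated with compound at one concentration, and incubated for 48 hours before percent growth was determined.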 Activity calls are given as the source filed them.

This assay has as its system SN12C renal. Kind of assay: NCI-60 one-dose screen, 48 h (100 = growth as untreated, 0 = no growth, -100 = all killed). As to conditions: 10 µM unless noted. The procedure:
Growth inhibition of the SN12C human tumor cell line is measured as a screen for anti-cancer activity. Cells are grown in 96 well plates and exposed to the test compound for 48 hours. Compounds are tested at a single concentration, which is 10^-5 M for most compounds. The reported endpoint is percent growth (GI% or GIPRCNT), where numbers from 0 - 100% represent growth inhibition, and numbers from -100% - 0 represent cell death. For example, a value of 40 represents 60% growth inhibition. A value of 0 means no net growth occurred over the course of the experiment. A value of -40 indicates 40% of cells at the beginning of the experiment died by the end of the experiment. A value of -100 means all cells are dead at the end of the experiment.
NCI-60 Human Tumor Cell Lines Screen was performed using the standard one-dose NCI protocol, which is described in more detail at https://dtp.cancer.gov/discovery_development/nci-60/default.htm.
Compounds with GIPRCNT values below 10 were considered active. Activity score was based on GIPRCNT using the following formula: […]
Score is 0 for GIPRCNT values of 100 or above, 50 for GIPRCNT values of 0, and 100 for GIPRCNT values of -100.
As to `c1ccc(-c2cn3ccnc3c(-c3ccc4ncn(C5CCCCC5)c4c3)n2)cc1`, the growth is 71.2% (inactive).
For `O=C(CCl)c1ccc2c(c1)CCCC2`, the growth is 96.5% (inactive).
The value for `CCCNC(=O)Oc1ccc(/C(=C(/CC)Cc2ccccc2)c2ccc(OCCN(CC)CC)cc2)cc1` was 78.6% (inactive); that for `COc1ccc(Cn2cc3c(c2)-c2oncc2CC3)cc1OC` was 38.9% (inactive); that for `CCCCCSc1ccc2nc(NC(=O)OCCC)sc2c1` was 57.4% (inactive).
As for `CCCCCCCCCCCCOC(=O)/C=C\C(=O)NC(N)=O`, the growth is 84.3% (inactive).
As for `CCOC(=O)CSSCC(=O)OCC`, the growth was 103% (inactive).
Consider `CC1(C)CC(=O)C2=C(C1)Oc1nc(N)c(C#N)c(N)c1C2c1ccc(F)cc1` (stereo not given), for which the growth is 107% (inactive).
Then `CCOC(=O)c1cc(C(=O)c2ccc(Br)cc2)n2cc(C)cc(C)c12`, with 101% (inactive); and `Cc1nc(NC(=O)NC2CCCCC2)sc1C(=O)NN`, with 106% (inactive); and `CC(=O)Nc1nc(C)c(C(=O)N/N=C/c2cccs2)s1`, with 92.6% (inactive).
The value for `CCOP1(=O)CC(C)=C(Cl)C(P(=O)(O)O)C1` (stereo not given) was 99.3% (inactive).
Then `OCCN1CCCN(CCCN2c3ccccc3Sc3ccc(C(F)(F)F)cc32)CC1`, with 62.9% (inactive); and `CCS(=O)(=O)N[C@@H]1O[C@H](COC(C)=O)C(OC(C)=O)[C@H](OC(C)=O)C1OC(C)=O` (stereo not given in full), with 112% (inactive).
Take `CC1=NN(c2cccc(Cl)c2)C(=O)/C1=C\c1cn(-c2nc(N3CCOCC3)nc(N3CCOCC3)n2)c2ccccc12`: the growth was 104% (inactive).
The value for `COc1ccc(OC)c(Cn2cc3c(c2)-c2oncc2CC3)c1` was 45.9% (inactive); that for `N=c1c2c(=O)n3c(nc2nc2sc4ccc(Cl)cc4n12)-c1ccccc1Sc1ccccc1-3` was 21.4% (inactive); that for `NNC(=O)CNc1ccc2ccccc2c1` was 104% (inactive).
On to `O=C(/C=C/c1ccc(Cl)cc1)c1ccc(Cl)cc1`, for which the growth is 102% (inactive).
For the molecule `COCC(=O)NNc1[nH]c(-c2ccc(OC)cc2)cc1C#N`, the growth is 112% (inactive).
The value for `COC(=O)c1ccc2[nH]c(O)c(C(=Nc3ccc(N(C)C(=O)CN4CCN(C)CC4)cc3)c3ccc4c(c3)OCO4)c2c1` was 10.9% (inactive); that for `CC(=O)OCC1O[C@@H](OC(C)=O)[C@@H](NC(=O)NS(=O)(=O)c2ccccc2)C(OC(C)=O)[C@@H]1OC(C)=O` (stereo not given in full) was 97.2% (inactive); that for `O=C1/C(=N\c2cc(=O)[nH]n2S(=O)(=O)c2ccccc2)Nc2ccccc21` was 98.2% (inactive).
Then `NNC(=S)N1N=C(c2cc3ccccc3o2)CC1c1c[nH]c2ccccc12` (stereo not given), with 56.9% (inactive); and `O=CN/N=C/c1ccc(Cl)c([N+](=O)[O-])c1`, with 21.2% (inactive); and `COc1ccc2oc(=O)cc(CN3C(=O)S/C(=C\c4ccc(Cl)cc4)C3=O)c2c1`, with 108% (inactive).
For `O=C(Nc1ccc(-n2cc(-c3ccncc3)c(-c3ccc(Cl)c(O)c3)n2)cc1)Nc1cc(C(F)(F)F)cc(C(F)(F)F)c1`, the growth was 30.1% (inactive).
As to `Cc1ccccc1-n1c(C)nc2cc(NC(=O)c3ccc(Cl)cc3)ccc2c1=O`, the growth was 68.6% (inactive).
Then `CCCCCCCCCCC(C[N+](C)(C)C/C=C/c1ccccc1)C(O)c1ccccc1` (stereo not given), with 15.8% (inactive).
The value for `COc1ccc(C(=O)c2no[n+]([O-])c2C(=O)c2ccc(OC)cc2)cc1` was 72.5% (inactive); that for `COc1ccc(-c2nc(N)n(C(=S)Nc3ccccc3)n2)cc1` was 100% (inactive).
`COc1cc([C@@H]2c3cc4c(cc3[C@H](O)[C@H]3COC[C@@H]23)OCO4)cc(OC)c1OC`: the growth was 90.5% (inactive).
On to `Clc1ccc(N/N=C(\c2ccccc2)c2ccccn2)nc1`, for which the growth was 15.7% (inactive).
Then `O=C(O)c1occ(Cl)c1Cl`, with 109% (inactive).
The value for `CCC(C)C1NC(=O)C(CC(C)C)NC(=O)C(C)NC(=O)C(C(C)C)NC(=O)C(CCCCN)NC(=O)C(CC(C)C)NC(=O)C(C(C)C)NC(=O)[C@H](C)NC(=O)C(C(C)CC)NC(=O)C(CCCN=C(N)N)NC(=O)C(CCCCN)NC(=O)C(CCCN=C(N)N)NC(=O)C(CCCCN)NC(=O)C([C@H](C)CC)NC(=O)C(CCCCN)NC1=O` (stereo not given in full) was 10.9% (inactive); that for `CCCCCCCCCCCCc1ccc([N+](CC)(CC)CC)cc1` was 33.5% (inactive).
Turning to `CC(C)(CNC1CCCCC1)OC(=O)c1ccccc1`, the growth was 95.1% (inactive).
The value for `CC(=O)c1cc(Nc2cc(C)nc(N)n2)cc(C(C)=O)c1` was 94.1% (inactive); that for `COc1ccc(-c2nnc(SCC(=O)Nc3ccc(C(=O)/C=C/c4cc(OC)c(OC)c(OC)c4)cc3)n2-c2ccccc2)cc1OC` was 31.8% [100 µM] (inactive); that for `CSCc1ncc(-c2ccc(C(F)(F)F)cc2)c(NC2CCCCCC2)n1` was 83.2% [25 µM] (inactive).
